Results on four compounds are retold here after ChEMBL document CHEMBL1961873, “Compounds: GSK PKIS; Assays: Nanosyn kinase panel” (2012).

The structures appear in SMILES notation.

For assay [1], the target named is T1, Serine/threonine-protein kinase D2 (Homo sapiens) (UniProt Q9BZL6).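 Further: mean value of PRKD2 inhibition, from the GSK PKIS screening panel.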
T1 sequence (whole entry): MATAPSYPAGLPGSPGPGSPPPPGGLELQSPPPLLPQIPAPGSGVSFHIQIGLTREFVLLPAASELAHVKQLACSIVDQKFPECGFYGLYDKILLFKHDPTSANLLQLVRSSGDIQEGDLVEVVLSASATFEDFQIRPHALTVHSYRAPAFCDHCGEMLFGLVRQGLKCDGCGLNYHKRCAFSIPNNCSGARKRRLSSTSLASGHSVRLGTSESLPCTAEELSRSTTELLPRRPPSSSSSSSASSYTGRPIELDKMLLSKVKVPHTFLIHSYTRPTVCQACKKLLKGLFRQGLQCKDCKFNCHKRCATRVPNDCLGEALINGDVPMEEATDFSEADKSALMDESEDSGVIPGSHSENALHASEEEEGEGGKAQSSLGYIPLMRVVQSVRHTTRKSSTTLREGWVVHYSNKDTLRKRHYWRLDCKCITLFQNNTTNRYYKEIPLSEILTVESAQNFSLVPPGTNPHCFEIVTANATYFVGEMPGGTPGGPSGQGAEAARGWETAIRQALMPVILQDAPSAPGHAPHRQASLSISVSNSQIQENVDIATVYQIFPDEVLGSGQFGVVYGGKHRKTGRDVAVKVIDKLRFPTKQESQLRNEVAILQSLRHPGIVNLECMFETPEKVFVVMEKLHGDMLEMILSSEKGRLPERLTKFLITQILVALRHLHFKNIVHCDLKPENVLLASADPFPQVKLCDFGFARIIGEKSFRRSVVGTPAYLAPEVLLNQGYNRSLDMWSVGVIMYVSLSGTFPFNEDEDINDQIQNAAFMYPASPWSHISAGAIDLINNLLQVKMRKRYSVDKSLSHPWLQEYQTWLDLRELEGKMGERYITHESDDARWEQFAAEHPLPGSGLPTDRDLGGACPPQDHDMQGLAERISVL
The note with it: at 1 µM.

Assay [2] has as its target T2, Serine/threonine-protein kinase D3 (Homo sapiens) (UniProt O94806).
T2 sequence (whole entry): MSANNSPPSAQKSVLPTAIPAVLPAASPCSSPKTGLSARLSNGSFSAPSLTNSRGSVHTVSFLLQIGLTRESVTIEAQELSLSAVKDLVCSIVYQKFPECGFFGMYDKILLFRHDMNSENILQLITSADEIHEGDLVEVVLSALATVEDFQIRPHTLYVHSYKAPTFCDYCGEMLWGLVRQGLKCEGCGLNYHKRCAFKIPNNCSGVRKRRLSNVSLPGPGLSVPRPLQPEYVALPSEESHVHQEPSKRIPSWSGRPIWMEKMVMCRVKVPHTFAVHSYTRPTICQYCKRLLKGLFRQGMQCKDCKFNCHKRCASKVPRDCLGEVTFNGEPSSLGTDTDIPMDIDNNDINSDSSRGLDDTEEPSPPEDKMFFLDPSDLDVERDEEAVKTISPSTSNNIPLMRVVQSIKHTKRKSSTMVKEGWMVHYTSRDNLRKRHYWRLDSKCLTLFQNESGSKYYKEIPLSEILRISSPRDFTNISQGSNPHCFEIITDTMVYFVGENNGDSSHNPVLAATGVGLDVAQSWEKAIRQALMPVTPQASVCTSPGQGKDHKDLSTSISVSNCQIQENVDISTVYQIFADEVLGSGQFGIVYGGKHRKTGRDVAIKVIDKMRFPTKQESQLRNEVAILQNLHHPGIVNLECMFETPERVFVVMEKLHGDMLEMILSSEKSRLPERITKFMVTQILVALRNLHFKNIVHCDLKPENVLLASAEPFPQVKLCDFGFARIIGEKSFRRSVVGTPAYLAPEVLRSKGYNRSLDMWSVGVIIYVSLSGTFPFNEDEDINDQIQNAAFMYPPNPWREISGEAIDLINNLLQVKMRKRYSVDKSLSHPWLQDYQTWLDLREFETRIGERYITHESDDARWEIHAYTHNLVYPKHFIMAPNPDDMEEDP
The conditions noted are these: at 0.1 µM.

Assay [3] addresses T2, Serine/threonine-protein kinase D3 (Homo sapiens). The note with it: at 1 µM.
Assay [4] addresses T3, cGMP-dependent protein kinase 1 (Homo sapiens) (UniProt Q13976).
T3 sequence (whole entry): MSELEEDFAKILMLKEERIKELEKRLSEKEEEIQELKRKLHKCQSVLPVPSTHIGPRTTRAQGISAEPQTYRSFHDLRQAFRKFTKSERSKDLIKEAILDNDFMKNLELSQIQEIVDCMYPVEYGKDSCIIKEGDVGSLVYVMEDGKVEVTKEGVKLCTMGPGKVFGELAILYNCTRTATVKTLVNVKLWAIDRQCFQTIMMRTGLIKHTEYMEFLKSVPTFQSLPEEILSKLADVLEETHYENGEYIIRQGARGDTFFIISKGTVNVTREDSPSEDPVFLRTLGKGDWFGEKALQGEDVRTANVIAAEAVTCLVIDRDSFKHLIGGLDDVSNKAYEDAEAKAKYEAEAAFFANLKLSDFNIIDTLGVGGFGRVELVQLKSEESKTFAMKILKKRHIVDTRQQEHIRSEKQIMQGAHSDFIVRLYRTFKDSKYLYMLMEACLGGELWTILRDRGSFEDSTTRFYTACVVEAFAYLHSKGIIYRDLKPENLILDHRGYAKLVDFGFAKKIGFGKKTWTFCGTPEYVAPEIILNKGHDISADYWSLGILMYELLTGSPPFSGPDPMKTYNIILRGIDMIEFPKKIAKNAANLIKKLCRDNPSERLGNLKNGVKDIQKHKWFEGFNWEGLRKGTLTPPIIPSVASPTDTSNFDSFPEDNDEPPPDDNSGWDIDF
The conditions noted are these: at 0.1 µM.

The target in assay [5] is T3, cGMP-dependent protein kinase 1 (Homo sapiens). The conditions noted are these: at 1 µM.
Assay [6] has as its target T4, cGMP-dependent protein kinase 2 (Homo sapiens) (UniProt Q13237).
T4 sequence (whole entry): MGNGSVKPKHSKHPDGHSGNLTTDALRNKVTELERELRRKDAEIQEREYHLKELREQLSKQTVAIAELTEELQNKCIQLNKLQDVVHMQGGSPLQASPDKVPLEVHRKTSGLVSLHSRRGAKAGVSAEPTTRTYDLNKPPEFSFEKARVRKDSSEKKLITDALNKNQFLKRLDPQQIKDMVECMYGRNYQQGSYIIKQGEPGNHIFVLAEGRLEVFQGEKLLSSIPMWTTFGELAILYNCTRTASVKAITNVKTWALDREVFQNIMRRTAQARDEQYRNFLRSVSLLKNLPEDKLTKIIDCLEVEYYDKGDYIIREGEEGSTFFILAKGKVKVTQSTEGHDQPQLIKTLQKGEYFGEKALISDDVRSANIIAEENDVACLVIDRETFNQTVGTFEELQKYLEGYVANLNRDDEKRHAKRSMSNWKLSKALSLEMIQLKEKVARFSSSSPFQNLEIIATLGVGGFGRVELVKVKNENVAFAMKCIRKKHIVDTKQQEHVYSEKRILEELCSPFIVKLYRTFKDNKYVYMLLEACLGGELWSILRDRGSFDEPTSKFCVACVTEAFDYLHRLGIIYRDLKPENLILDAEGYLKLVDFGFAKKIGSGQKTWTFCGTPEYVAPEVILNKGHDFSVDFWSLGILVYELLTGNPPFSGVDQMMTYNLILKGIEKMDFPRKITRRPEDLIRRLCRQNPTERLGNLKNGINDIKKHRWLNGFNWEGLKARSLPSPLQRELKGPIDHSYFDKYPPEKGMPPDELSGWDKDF
The note with it: at 0.1 µM.

Assay [7] concerns the target T4, cGMP-dependent protein kinase 2 (Homo sapiens). The conditions noted are these: at 1 µM.
The target of assay [8] is T5, cAMP-dependent protein kinase catalytic subunit PRKX (Homo sapiens) (UniProt P51817).
T5 sequence (whole entry): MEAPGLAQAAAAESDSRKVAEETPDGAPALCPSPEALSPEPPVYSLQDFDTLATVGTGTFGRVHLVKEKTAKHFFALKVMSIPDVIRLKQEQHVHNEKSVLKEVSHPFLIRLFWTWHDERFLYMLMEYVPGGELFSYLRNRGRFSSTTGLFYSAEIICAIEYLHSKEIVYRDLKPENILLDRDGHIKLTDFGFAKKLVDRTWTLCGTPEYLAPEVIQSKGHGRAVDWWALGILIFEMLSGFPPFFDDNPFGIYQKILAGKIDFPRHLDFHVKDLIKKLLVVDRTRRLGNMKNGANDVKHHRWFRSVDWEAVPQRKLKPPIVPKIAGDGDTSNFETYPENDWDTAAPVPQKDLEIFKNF
The note with it: at 0.1 µM.

Assay [9] has as its target T5, cAMP-dependent protein kinase catalytic subunit PRKX (Homo sapiens). The conditions noted are these: at 1 µM.
The target in assay [10] is Rho-associated protein kinase 1 (Homo sapiens) (UniProt Q13464). The conditions noted are these: at 0.1 µM.
Rho-associated protein kinase 1 (Homo sapiens), sequence (Q13464 2-1354 limits assumed): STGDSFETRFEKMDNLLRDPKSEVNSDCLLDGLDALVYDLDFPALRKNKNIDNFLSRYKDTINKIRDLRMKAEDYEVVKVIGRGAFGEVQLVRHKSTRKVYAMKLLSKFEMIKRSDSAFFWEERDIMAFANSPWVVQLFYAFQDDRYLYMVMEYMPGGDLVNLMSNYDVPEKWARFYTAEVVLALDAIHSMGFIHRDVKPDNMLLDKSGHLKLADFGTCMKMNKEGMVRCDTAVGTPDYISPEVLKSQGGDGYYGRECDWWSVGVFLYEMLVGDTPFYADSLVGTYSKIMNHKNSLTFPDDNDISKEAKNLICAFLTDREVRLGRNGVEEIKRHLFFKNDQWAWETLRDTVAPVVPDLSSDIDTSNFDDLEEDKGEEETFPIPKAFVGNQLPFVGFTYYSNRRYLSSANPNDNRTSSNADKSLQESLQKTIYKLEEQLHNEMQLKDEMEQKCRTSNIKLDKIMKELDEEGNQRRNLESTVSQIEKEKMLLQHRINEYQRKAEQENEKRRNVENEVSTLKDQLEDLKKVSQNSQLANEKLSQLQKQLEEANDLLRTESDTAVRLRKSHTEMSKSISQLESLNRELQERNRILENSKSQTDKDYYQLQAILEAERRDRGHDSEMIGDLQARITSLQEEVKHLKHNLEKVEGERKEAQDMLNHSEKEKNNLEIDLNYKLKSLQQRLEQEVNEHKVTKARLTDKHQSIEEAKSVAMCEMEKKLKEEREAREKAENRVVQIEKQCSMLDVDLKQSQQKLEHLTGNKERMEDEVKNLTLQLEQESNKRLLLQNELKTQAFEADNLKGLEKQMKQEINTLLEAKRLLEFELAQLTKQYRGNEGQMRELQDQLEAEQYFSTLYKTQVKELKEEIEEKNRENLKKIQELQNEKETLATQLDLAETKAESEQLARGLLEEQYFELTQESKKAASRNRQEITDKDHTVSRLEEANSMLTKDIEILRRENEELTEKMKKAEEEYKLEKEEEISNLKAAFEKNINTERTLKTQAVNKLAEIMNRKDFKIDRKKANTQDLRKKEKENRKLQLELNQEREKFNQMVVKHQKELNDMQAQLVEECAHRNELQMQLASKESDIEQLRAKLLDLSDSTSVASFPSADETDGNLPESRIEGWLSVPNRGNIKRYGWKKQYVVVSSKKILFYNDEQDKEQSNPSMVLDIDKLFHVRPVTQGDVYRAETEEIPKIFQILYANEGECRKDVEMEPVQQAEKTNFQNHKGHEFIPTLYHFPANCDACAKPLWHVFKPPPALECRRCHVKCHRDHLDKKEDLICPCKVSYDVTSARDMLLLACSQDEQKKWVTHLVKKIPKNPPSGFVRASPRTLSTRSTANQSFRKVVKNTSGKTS
Assay [11] shares this target. The conditions noted are these: at 1 µM.
Assay [12] addresses Rho-associated protein kinase 2 (Homo sapiens) (UniProt O75116). The note with it: at 0.1 µM.
For assay [13] the target is unchanged. The note with it: at 1 µM.
In assay [14] the target is Ribosomal protein S6 kinase alpha-1 (Homo sapiens) (UniProt Q15418). The note with it: at 0.1 µM.
Ribosomal protein S6 kinase alpha-1 (Homo sapiens), sequence (Q15418 whole entry): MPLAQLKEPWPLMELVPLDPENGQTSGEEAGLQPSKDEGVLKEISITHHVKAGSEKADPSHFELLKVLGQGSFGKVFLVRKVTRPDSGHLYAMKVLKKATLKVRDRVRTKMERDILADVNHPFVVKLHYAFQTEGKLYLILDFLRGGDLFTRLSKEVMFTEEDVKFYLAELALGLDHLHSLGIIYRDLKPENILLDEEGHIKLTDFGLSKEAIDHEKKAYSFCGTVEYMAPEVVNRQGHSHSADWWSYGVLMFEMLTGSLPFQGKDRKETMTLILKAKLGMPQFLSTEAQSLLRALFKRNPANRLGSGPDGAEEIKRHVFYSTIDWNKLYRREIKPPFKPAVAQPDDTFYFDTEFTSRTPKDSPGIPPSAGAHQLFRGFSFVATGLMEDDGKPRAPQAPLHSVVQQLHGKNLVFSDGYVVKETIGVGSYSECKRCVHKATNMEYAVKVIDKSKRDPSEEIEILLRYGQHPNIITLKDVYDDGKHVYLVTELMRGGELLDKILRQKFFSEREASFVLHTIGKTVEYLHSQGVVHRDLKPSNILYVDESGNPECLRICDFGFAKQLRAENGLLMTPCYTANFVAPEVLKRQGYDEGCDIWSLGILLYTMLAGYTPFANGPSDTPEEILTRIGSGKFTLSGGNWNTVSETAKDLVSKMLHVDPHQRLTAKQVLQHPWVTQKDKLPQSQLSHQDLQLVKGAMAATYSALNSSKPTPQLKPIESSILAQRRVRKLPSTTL
Assay [15] has the same target. The conditions noted are these: at 1 µM.
Assay [16] deals with Ribosomal protein S6 kinase alpha-3 (Homo sapiens) (UniProt P51812). The conditions noted are these: at 0.1 µM.
Assay [17] shares this target. The note with it: at 1 µM.
The target of assay [18] is Ribosomal protein S6 kinase alpha-2 (Homo sapiens) (UniProt Q15349). The conditions noted are these: at 0.1 µM.
Ribosomal protein S6 kinase alpha-2 (Homo sapiens), sequence (Q15349 whole entry): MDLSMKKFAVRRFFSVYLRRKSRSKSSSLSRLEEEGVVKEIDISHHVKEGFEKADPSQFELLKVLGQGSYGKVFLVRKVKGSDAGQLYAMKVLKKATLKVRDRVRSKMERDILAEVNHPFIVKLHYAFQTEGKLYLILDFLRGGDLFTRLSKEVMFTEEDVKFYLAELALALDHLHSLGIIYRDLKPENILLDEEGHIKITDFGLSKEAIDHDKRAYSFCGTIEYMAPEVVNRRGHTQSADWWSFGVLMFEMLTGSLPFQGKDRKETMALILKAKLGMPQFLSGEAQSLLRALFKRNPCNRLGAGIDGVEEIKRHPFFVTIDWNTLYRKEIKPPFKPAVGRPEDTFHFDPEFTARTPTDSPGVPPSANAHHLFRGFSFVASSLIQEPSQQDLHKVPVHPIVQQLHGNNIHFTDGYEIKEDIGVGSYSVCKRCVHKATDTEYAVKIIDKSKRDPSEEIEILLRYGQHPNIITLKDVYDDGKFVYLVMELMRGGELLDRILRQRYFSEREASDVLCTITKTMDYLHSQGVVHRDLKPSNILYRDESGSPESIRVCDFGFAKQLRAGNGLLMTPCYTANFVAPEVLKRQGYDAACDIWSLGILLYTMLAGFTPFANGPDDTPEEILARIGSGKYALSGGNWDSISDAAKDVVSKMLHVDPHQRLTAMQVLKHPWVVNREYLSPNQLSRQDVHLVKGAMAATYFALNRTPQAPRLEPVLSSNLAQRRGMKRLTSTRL
For assay [19] the target is unchanged. The conditions noted are these: at 1 µM.
The target in assay [20] is Ribosomal protein S6 kinase alpha-6 (Homo sapiens) (UniProt Q9UK32). The conditions noted are these: at 0.1 µM.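 Further: reported value is the mean inhibition of RSK4, from the GSK PKIS kinase inhibitor screen.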
Ribosomal protein S6 kinase alpha-6 (Homo sapiens), sequence (Q9UK32 whole entry): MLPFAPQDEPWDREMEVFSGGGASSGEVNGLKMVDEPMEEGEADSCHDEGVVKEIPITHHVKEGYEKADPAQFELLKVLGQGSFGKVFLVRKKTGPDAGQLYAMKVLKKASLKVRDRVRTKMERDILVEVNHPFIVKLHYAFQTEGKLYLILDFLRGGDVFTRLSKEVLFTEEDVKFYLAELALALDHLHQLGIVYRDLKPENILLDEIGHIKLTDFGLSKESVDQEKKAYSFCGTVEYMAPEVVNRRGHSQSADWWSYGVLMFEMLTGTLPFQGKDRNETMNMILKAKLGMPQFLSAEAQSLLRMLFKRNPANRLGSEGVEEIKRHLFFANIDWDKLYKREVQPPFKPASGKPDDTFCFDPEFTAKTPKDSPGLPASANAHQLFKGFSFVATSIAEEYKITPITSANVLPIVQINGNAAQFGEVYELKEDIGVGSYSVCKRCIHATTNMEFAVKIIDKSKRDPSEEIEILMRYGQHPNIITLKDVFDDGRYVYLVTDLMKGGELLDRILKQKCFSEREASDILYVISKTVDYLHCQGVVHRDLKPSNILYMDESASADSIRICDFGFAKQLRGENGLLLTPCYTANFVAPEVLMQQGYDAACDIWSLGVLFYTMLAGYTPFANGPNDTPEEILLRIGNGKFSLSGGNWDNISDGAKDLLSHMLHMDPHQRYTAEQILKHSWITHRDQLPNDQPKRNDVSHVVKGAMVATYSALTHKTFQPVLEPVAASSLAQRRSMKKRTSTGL

Rho-associated protein kinase 2 (Homo sapiens), sequence (O75116 whole entry, looked up): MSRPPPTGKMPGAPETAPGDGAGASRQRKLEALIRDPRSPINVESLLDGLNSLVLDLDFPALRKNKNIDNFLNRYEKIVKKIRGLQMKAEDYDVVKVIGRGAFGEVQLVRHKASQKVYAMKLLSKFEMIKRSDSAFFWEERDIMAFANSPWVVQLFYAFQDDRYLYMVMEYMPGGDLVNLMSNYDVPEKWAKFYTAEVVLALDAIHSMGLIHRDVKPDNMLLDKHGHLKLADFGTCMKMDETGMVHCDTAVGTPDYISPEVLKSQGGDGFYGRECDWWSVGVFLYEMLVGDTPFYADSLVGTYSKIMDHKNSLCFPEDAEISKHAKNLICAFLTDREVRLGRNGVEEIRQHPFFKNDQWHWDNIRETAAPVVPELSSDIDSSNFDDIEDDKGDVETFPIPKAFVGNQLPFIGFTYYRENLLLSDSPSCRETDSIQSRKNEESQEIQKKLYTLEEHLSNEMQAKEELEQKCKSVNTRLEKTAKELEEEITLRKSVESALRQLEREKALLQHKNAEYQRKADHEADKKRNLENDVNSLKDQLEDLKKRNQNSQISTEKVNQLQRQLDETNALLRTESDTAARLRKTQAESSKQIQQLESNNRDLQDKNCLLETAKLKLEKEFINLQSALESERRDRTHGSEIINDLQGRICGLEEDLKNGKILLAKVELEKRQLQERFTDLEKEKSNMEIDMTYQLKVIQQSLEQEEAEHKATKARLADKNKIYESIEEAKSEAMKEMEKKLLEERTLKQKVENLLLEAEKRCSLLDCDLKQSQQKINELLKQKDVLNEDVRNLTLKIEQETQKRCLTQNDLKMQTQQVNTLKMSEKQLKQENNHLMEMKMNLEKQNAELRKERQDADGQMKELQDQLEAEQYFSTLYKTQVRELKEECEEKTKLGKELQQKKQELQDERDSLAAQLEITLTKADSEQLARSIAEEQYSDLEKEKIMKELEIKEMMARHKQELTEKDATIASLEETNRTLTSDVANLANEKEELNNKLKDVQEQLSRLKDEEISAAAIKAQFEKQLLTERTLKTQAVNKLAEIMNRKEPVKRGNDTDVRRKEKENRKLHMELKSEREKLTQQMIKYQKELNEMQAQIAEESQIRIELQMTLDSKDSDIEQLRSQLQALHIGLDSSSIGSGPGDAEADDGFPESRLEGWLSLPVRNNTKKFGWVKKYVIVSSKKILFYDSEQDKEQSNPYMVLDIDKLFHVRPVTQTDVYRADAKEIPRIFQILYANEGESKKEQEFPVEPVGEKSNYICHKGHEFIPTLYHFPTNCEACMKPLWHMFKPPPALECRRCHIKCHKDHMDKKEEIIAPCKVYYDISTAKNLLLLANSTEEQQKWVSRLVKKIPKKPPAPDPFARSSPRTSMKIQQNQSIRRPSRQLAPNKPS

Regarding `CCc1cccc(NC(=O)Nc2ccc(Oc3ccc4nc(NC(=O)OC)[nH]c4c3)cc2)c1`, the inhibition in assay [1] is 1.88%; in assay [2], 1.72%; in [3], 0.75%; in [4], -0.2%; in assay [5], 3.08%; in assay [6] it was 0.88%. The inhibition in [7] worked out at 0.86%; in assay [8] it was 0.91%; in [9], 3.18%; in assay [10], 12.1%; in assay [11], 18.3%; in assay [12] it was 5.32%. The inhibition in assay [13] is 8.2%; in assay [14], 1.07%; in assay [15], 1.59%; in assay [16], 0.58%; in [17], 0.96%; in [18], 1.52%. For the same compound, the inhibition in assay [19] was 1.5%; in [20] it was -0.02%.

For the compound `O=C1Nc2ccc(C(=O)c3ccco3)cc2C1=Cc1cc(Cl)c(O)c(Cl)c1`, the inhibition in [1] is 5.54%; in assay [2], 3.68%; in assay [3], 6.98%; in assay [4], 1.67%; in assay [5], 4.46%; in assay [6], 1.29%. Also, the inhibition was determined as 5.93% in [7]; 1.34% in [8]; 2.91% in [9]; 1.44% in [10]; 7.03% in assay [11]; 2.19% in assay [12]. The inhibition came out at 12.1% in assay [13]; 3.17% in assay [14]; 11.9% in [15]; 0.85% in [16]; 6.32% in assay [17]; 1.45% in assay [18]. Further, the inhibition in assay [19] was 9.07%; in assay [20] it was 1.47%.

Take `CNC(=O)c1cncc(/C=C/c2c(Cl)cccc2Cl)c1`: the inhibition in assay [1] was found to be 3.77%; in [2] it was 1.19%; in assay [3], 4.45%; in [4], 4.02%; in assay [5], 5.23%; in assay [6] it was 1.23%. Moreover, the inhibition was 4.56% in assay [7]; 1.86% in assay [8]; 1.79% in assay [9]; 1.46% in [10]; 1.88% in assay [11]; 0.61% in assay [12]. Also, the inhibition in assay [13] was found to be 1.93%; in assay [14] it was 1.04%; in assay [15], 4.53%; in [16] it was 0.14%; in [17], 1.94%; in assay [18], 1.97%. The values for the inhibition in [19] and in [20] were 2.54% and 0.73%, respectively.

Turning to `O=C(Nc1n[nH]c2nc(-c3ccco3)c(Br)cc12)C1CC1`, the inhibition in [1] was 5.03%; in assay [2], 3.1%; in [3] it was 4.81%; in [4] it was 2.39%; in assay [5] it was 3.36%; in [6] it was 1.15%. In addition, the inhibition in assay [7] is 1.85%; in assay [8], 1.8%; in assay [9] it was -0.27%; in [10] it was 0.16%; in assay [11], 0.97%; in [12], 0.99%. Moreover, the inhibition was -0.88% in [13]; 1.12% in assay [14]; -0.1% in assay [15]; 0.52% in assay [16]; -0.3% in assay [17]; 1.97% in assay [18]. Further, the values for the inhibition in assay [19] and in assay [20] were 2.85% and 0.15%, respectively.
